# Test results from PubChem BioAssay (NCATS).
# Records with an inconclusive call do not appear. Entries that show only a call come without a potency. Activity calls are given as the source filed them. Unless noted, calls follow the shape of the dose curve; as a rule, active = well fitted curve in the direction sought with a large enough effect; inconclusive = small, poorly fitted or top-dose-only effect, or another doubt; inactive = no such curve, though single readings can be large; an effect the other way counts as inactive or inconclusive.
# What was measured:
# [1] = target: Furin (Homo sapiens) (UniProt P09958); assay: Furin counterscreen qHTS for Zika virus inhibitors (AID 1347149); also: nearly all actives have a fitted effect of over 70% in size; also: potency is read from the fitted curve at half-maximal effect;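 as to activity change, negative = inhibition: purified recombinant full-length human furin enzyme at 5 nM; fluorescence gain from furin cutting a BOC-RVRR-AMC peptide substrate over 15 min; top concentration of the series differs between compounds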
# Outline: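 Counterscreen measures cleavage of 2 microM BOC-RVRR-AMC, below its ~15 microM Km, by 5 nM full-length human furin at pH 7.0 after a 15-min compound preincubation. Inhibition derives from the 15-min fluorescence increase at 37C.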
# [2] = Confirmatory screen NINDS Rhodamine qHTS for Zika virus inhibitors (AID 1347161); also: nearly all actives have a fitted effect of over 60% in size; also: potency is read from the fitted curve at half-maximal effect;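 as to activity change, negative = inhibition: purified Zika NS2B-NS3 protease with linked NS2B cofactor domain and Rhodamine110 peptide substrate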
# Outline: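 Single-chain NS2B-NS3 protease, 25 nM, pH 8.0; compounds preincubated 15 min. Activity: Rhodamine110 release from 1.5 microM substrate over 15 min, room temperature, data fitted to 4-parameter Hill.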
# [3] = tested on: Zika virus NS2B-NS3 protease (linked); assay: 384 well plate NINDS AMC confirmatory qHTS for Zika virus inhibitors (AID 1347163); also: nearly all actives have a fitted effect of over 50% in size; also: potency is read from the fitted curve at half-maximal effect;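 as to activity change, negative = inhibition: linked protease at 5 30 or 60 nM final depending on run; fluorescence of AMC released from Ac-VKTGKR-AMC peptide cleaved by the protease; top concentration of the series differs between compounds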
# Outline: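 Fluorescence at 355/460 nm was read after 25 minutes of cleavage of 30 microM Ac-VKTGKR-AMC at room temperature, in the dark. Before substrate addition, compounds (up to 1 mM final) sat ~15 minutes with 5, 30 or 60 nM linked protease. Signals were normalized to no-enzyme and no-inhibitor wells.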
# [4] = tested on: Zika virus NS2B-NS3 protease (linked construct); assay: 384 well plate NINDS Rhodamine confirmatory qHTS for Zika virus inhibitors (AID 1347164);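 also: fluorescence from protease cleavage of Ac-LKRR-rhodamine 110 substrate; nearly all actives have a fitted effect of over 65% in size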; also: potency is read from the fitted curve at half-maximal effect; as to activity change, negative = inhibition: top concentration of the series differs between compounds
# Outline: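 Linked protease at a final 5 nM, 30 nM or 60 nM was preincubated ~15 min with compounds, then given 10 microM Ac-LKRR-Rhodamine 110. Fluorescence (ex 485/em 538 nm) after 25 min in the dark at room temperature.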
# [5] = Primary qHTS for small molecule stabilizers of the endoplasmic reticulum resident proteome: Secreted ER Calcium Modulated Protein (SERCaMP) assay (AID 1508630)
# Outline: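 The SH-SY5Y reporter protocol was run at 3 concentrations up to 38.3 uM (primary) or 11 concentrations (follow-up): 16 h compound, 100 nM thapsigargin for 4 h, then extracellular luciferase luminescence.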
# [6] = Tertiary RLuc qRT-PCR qHTS assay for Zika virus inhibitors (AID 1347169); also: top concentration of the series differs between compounds; nearly all actives have a fitted effect of over 55% in size
# Outline: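 Vero cells (1,000 per well) plated overnight at 37 degrees C, treated with compound in DMSO, then infected with recombinant ZIKV-RLuc (Cambodian) at MOI 1-2 for 48-72 hrs. Live-cell Renilla luciferase substrate added; luminescence read after 1-1.5 hrs.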
# [7] = ZIKV-mCherry secondary qHTS for Zika virus inhibitors (AID 1347158); also: top concentration of the series differs between compounds
# Outline: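 Compounds were tested in Vero monkey kidney cells infected with recombinant mCherry-expressing Zika virus at MOI 1 for 48-72 h at 37 °C. Fixed cells were nuclear-stained and imaged, and infection rate was taken as the fraction of mCherry-positive cells.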
# [8] = target: Cytochrome P450 2C9 (Homo sapiens) (UniProt P11712); assay: Cytochrome P450 family 2 subfamily C member 9 (CYP2C9) small molecule antagonists: luciferase biochemical (cell-free) qHTS assay (AID 1645842; active = well fitted curve in the direction sought with a large enough effect in the repeat runs; an effect the other way counts as inactive or inconclusive; also: potency is read from the fitted curve at half-maximal effect; nearly all actives have a fitted effect of over 55% in size)
# Outline: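 P450-Glo CYP2C9 system: proluciferin substrate with enzyme in mix containing 0.4% BSA, 10 min at room temperature, then NADPH regeneration solution added and incubated 1 h at 37C. Detection reagent stopped reaction; luminescence read after 20 min as RLU.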
# [9] = target: Cytochrome P450 3A4 (Homo sapiens) (UniProt P08684); assay: qHTS Assay for Activators of Cytochrome P450 3A4 (AID 885); also: nearly all actives have a fitted effect of over 65% in size
# Outline: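 CYP3A4 activity: Luciferin-PPXE O-dealkylation, 25uM substrate, 200mM KPO4, RT throughout. Read-out is luciferase luminescence; higher values reflect activation.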
# [10] = qHTS Assay for Lipid Storage Modulators (AID 1519; calls by dose curve); conditions: Drosophila S3 cells, BODIPY lipid droplet/cell ratio, laser cytometry, cells loaded with oleic acid
# Outline: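 Cells seeded at 5,000 per well were treated with compounds over a concentration series and loaded with oleic acid (400 uM, as added). Lipid droplet fluorescence (488 nm excitation, 500-530 nm channel) was read by laser-scanning cytometry and normalized to 20 uM Triacsin C.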
# Sequence of Furin (Homo sapiens) (P09958 whole entry, looked up): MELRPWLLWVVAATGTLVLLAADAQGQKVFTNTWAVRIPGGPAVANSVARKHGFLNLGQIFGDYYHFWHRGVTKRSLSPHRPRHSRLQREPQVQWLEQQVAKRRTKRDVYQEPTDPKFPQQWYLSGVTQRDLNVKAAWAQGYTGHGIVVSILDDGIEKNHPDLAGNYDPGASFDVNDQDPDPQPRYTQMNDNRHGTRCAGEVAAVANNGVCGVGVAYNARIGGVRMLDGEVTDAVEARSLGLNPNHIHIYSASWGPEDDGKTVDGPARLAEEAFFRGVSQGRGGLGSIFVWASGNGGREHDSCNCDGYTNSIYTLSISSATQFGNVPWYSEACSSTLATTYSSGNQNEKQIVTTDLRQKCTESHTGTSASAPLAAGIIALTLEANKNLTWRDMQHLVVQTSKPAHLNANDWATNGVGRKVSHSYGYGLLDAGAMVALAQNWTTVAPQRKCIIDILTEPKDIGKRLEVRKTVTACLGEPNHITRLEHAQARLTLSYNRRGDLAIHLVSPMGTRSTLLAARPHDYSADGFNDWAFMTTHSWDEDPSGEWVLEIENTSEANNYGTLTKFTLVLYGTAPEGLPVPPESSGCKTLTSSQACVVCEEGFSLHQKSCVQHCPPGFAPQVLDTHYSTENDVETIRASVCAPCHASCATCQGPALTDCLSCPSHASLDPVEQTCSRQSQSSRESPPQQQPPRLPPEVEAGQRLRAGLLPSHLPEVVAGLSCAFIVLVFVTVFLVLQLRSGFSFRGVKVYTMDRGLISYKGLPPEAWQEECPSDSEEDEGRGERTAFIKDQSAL
# Sequence of Cytochrome P450 2C9 (Homo sapiens) (P11712 whole entry, looked up): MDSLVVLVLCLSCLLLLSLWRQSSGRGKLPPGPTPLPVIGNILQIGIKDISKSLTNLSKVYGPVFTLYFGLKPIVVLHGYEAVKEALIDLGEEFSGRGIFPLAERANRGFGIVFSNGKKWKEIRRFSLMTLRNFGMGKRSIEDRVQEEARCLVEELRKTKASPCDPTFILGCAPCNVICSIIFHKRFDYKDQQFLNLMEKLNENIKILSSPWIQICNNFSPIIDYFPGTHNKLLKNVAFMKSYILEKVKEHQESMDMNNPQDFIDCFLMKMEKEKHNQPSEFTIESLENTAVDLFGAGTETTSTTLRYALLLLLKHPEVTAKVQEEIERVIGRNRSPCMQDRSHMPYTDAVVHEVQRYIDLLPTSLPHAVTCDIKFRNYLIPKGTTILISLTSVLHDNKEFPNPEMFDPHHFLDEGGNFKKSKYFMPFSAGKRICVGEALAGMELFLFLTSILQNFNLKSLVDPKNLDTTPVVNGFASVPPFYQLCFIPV
# Sequence of Cytochrome P450 3A4 (Homo sapiens) (P08684 whole entry, looked up): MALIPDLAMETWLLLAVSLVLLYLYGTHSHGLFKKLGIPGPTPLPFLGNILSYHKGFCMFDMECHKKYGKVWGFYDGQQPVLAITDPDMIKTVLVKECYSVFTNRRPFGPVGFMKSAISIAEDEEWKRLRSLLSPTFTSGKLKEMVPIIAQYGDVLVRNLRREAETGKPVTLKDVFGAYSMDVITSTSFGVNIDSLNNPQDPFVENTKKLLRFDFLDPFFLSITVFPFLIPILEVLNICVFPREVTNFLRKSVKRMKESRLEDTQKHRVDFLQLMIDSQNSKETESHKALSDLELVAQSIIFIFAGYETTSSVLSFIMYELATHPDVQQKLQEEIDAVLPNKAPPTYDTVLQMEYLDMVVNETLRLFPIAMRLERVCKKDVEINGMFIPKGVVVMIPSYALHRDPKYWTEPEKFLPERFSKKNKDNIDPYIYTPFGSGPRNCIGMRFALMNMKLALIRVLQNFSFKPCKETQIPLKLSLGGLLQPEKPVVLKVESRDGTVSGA
compound,measurement,setting,value
CC[C@@H](C(=O)[C@H](C)[C@@H](O)[C@H](C)CCc1ccc(C)c(O)c1C(=O)O)C1O[C@@](CC)(C2CC[C@](O)(CC)[C@H](C)O2)C[C@@H]1C (some centres undefined),Potency,[1],inactive
same,Potency,[2],9.84 µM (active)
same,Potency,[3],158 µM (active)
same,Potency,[4],31.6 µM (active)
same,Potency,[5],inactive
O=C(/C=C/c1ccc(C(F)(F)F)cc1)OC(C(=O)NC1CC1)c1ccccc1 (centres undefined),Potency,[1],inactive
same,Potency,[2],inactive
same,Potency,[6],inactive
O=C(CSc1ncccc1C(=O)Oc1ccccc1Cl)Nc1ccccc1Cl,Potency,[1],inactive
same,Potency,[2],inactive
same,Potency,[6],inactive
Cc1ccc(-c2nnc(Nc3ccc(Br)cc3)c3ccccc23)cc1S(=O)(=O)NCc1nc2ccccc2[nH]1,Potency,[1],52.7 µM (active)
same,Potency,[7],inactive
same,Potency,[3],inactive
same,Potency,[4],inactive
same,Potency,[8],0.849 µM (active)
COc1ccc(-c2cc(=O)c3c(O)cc(O)c(-c4cc(-c5cc(=O)c6c(O)cc(O)cc6o5)ccc4OC)c3o2)cc1,Potency,[9],inactive
same,"activity change, negative = inhibition",[10]; at 57.5 µM (top of the series),6.01% (inactive)
same,max response,[10]; measured here: cell count channel max response,-20.7%
same,max response,[10]; measured here: lipid channel max response,-15.6%
same,Potency,[1],inactive
same,Potency,[2],25.1 µM (active)
same,Potency,[3],112 µM (active)
same,Potency,[6],inactive
